Source: the emibetuzumab library of Makowski et al. (2022)
The list shows a part of the results. How many sequences the whole screen found active is unknown.

B1: VH:VL chains; a variant is named by its letters at X, in order (parent)
chain 1: QVQLVQSGAEVKKPGASVKVSCKASGYTFTDYXMHWVRQAPGQGLEWMGXVNPNXXXTTYNQKFEGRVTMTTDTSTSTAYMELRSLRSDDTAVYYCARXNXLDXWGQGTTVTVSS
chain 2: DIQMTQSPSSLSASVGDRVTITCSVSSSVSSIYLHWYQQKPGKAPKLLIYSTSNLASGVPSRFSGSGSGTDFTLTISSLQPEDFATYYCQVYSGYPLTFGGGTKVEIK

Variants of: B1
Assay: yeast display scFab, FACS + sequencing
Conditions: with MET
Method in brief: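 Antigen binding was called positive for sequences present in both antigen-positive samples and negative for those present only in the input. These calls came from deep sequencing, in two replicates, of round-3 sorted and input populations from a heavy-chain CDR mutant scFab yeast surface library. The library was first enriched twice magnetically on HGFR-Fc-coated Protein A beads and then by FACS, gating the top 50% antigen-positive cells after 3 h labelling at room temperature with 1 nM HGFR-Fc plus anti-Myc in PBSB with 1% milk.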
In the case of ATGRADWA, the antigen binding call is reported as “no binding”.
With VTETGDSV the antigen binding call was “no binding”.
YTGEDDVY was tested, and the antigen binding call was “no binding”.
With YTGTSAGD the antigen binding call was “no binding”.
YAGKSAGD was tested, and the antigen binding call was “no binding”.
YRGKASGD was tested, and the antigen binding call was “binds”.
For YRGKAAGD, the antigen binding call was “binds”.
With FRRKDDWA the antigen binding call was “no binding”.
For YRRRGSWA, the antigen binding call was “binds”.
FRRRGAWA was tested, and the antigen binding call was “binds”.
YRRRGYWA was tested, and the antigen binding call was “binds”.
With YRRRGAWA the antigen binding call was “binds”.
With ATGEDDVY the antigen binding call was “no binding”.
DEGGTDGY was tested, and the antigen binding call was “no binding”.
In the case of FARKGDGV, the antigen binding call is reported as “no binding”.
For YRRRGDWA, the antigen binding call was “binds”.
SARRGDWA was tested, and the antigen binding call was “no binding”.
YRRRGVWA was tested, and the antigen binding call was “binds”.
YRREGDWA was tested, and the antigen binding call was “no binding”.
For DATGGDGV, the antigen binding call was “no binding”.
FRRRGALD was tested, and the antigen binding call was “binds”.
With FRRGGSAF the antigen binding call was “binds”.
FARGGDAV was tested, and the antigen binding call was “no binding”.
In the case of FAGRGALD, the antigen binding call is reported as “no binding”.
For FRRRGAVD, the antigen binding call was “binds”.
For FRRRGAAD, the antigen binding call was “binds”.
For FARKSYGA, the antigen binding call was “no binding”.
With AETKGDGV the antigen binding call was “no binding”.
With YGTATFLV the antigen binding call was “no binding”.
VRTKDFSY was tested, and the antigen binding call was “no binding”.
For FGATSFSV, the antigen binding call was “no binding”.
FAGGDYGS was tested, and the antigen binding call was “no binding”.
With DTAGDAVV the antigen binding call was “no binding”.
FARGGSAD was tested, and the antigen binding call was “no binding”.
DARGGSAD was tested, and the antigen binding call was “no binding”.
With FRRGGSAD the antigen binding call was “binds”.
YRRRGSAD was tested, and the antigen binding call was “binds”.
For FRRRGSAD, the antigen binding call was “binds”.
YRRKGSVD was tested, and the antigen binding call was “binds”.
With YRAKGSVD the antigen binding call was “binds”.
For DRAGDSVD, the antigen binding call was “no binding”.
For YRAGDSVD, the antigen binding call was “binds”.
For FKGRGAVD, the antigen binding call was “binds”.
YAGTGAVA was tested, and the antigen binding call was “no binding”.
With SKGKGAVA the antigen binding call was “no binding”.
In the case of YTTGGAVA, the antigen binding call is reported as “no binding”.
For FKGKGAVA, the antigen binding call was “no binding”.
In the case of YKTRSAVA, the antigen binding call is reported as “binds”.
In the case of VKGAGSVV, the antigen binding call is reported as “no binding”.
YKGKGSVV was tested, and the antigen binding call was “binds”.
For YKGKGAVA, the antigen binding call was “binds”.
In the case of YKTGNDVA, the antigen binding call is reported as “no binding”.
DTKAASWA was tested, and the antigen binding call was “no binding”.
With FKGEGDVA the antigen binding call was “no binding”.
YKGKGSVA was tested, and the antigen binding call was “binds”.
In the case of FKAGGAVA, the antigen binding call is reported as “binds”.
In the case of AATGSAWA, the antigen binding call is reported as “no binding”.
In the case of DRTTNAGD, the antigen binding call is reported as “no binding”.
In the case of DRAGGAGD, the antigen binding call is reported as “binds”.
With DRGGSAGD the antigen binding call was “binds”.
VRGGSDVD was tested, and the antigen binding call was “no binding”.
DRGEGAGD chain 1 G42D was tested, and the antigen binding call was “binds”.
For DAARGAGD, the antigen binding call was “no binding”.
DAGGGAGD was tested, and the antigen binding call was “no binding”.
With DAGEAAGD the antigen binding call was “no binding”.
In the case of DKGGAAGD, the antigen binding call is reported as “no binding”.
In the case of FRGGSAVD, the antigen binding call is reported as “binds”.
DRGRDAGD was tested, and the antigen binding call was “no binding”.
FAGRDVGV was tested, and the antigen binding call was “no binding”.
In the case of SGKGGSAY, the antigen binding call is reported as “no binding”.
With FRGADFGD the antigen binding call was “no binding”.
With FRKGSAVD the antigen binding call was “binds”.
For FTGGAAGD, the antigen binding call was “no binding”.
FRGGSAGD was tested, and the antigen binding call was “binds”.
In the case of DAGGADAY, the antigen binding call is reported as “no binding”.
For FTGGASGV chain 1 V111I, the antigen binding call was “no binding”.
With VKGRGASV the antigen binding call was “binds”.
In the case of YKGRGASV, the antigen binding call is reported as “binds”.
With YGGGGASV the antigen binding call was “binds”.
In the case of YKAKGASV, the antigen binding call is reported as “binds”.
YEGGGFSV was tested, and the antigen binding call was “no binding”.
With VKGRAFSV the antigen binding call was “no binding”.
VEGTSASV was tested, and the antigen binding call was “no binding”.
In the case of YGGGGDVV, the antigen binding call is reported as “no binding”.
In the case of YKAGDVSV, the antigen binding call is reported as “no binding”.
In the case of SEEGTDWY, the antigen binding call is reported as “no binding”.
For DAGGAAAD, the antigen binding call was “no binding”.
YEGTGAGA was tested, and the antigen binding call was “no binding”.
With VKGRSFLV the antigen binding call was “no binding”.
In the case of VKGRSDWV, the antigen binding call is reported as “no binding”.
YKRRSASA was tested, and the antigen binding call was “binds”.
YKGRSASV was tested, and the antigen binding call was “binds”.
FKRRSVGA was tested, and the antigen binding call was “no binding”.
With YAGRGDSA the antigen binding call was “no binding”.
With YKGRGASA the antigen binding call was “binds”.
In the case of YAGRGASA, the antigen binding call is reported as “no binding”.
With YKGRGASD the antigen binding call was “binds”.
With VERGTYGV the antigen binding call was “no binding”.
For AKTKSDWV, the antigen binding call was “no binding”.
In the case of VTTRDDSD, the antigen binding call is reported as “no binding”.
In the case of VAGTGDWY, the antigen binding call is reported as “no binding”.
In the case of DTEGDAGD, the antigen binding call is reported as “no binding”.
With VTGESDWY the antigen binding call was “no binding”.
In the case of FRGGGSGV, the antigen binding call is reported as “binds”.
In the case of FRGKGSGV, the antigen binding call is reported as “binds”.
In the case of FRGGGFVV, the antigen binding call is reported as “no binding”.
FRGEGALV was tested, and the antigen binding call was “binds”.
For FRGKGFGV, the antigen binding call was “no binding”.
In the case of FRKGGSGV, the antigen binding call is reported as “binds”.
FRGEGFSV was tested, and the antigen binding call was “no binding”.
With VTGEGALV the antigen binding call was “no binding”.
FRGGSSGV was tested, and the antigen binding call was “binds”.
With FKGGNVGV the antigen binding call was “no binding”.
With FAGEGAGV the antigen binding call was “no binding”.
With FRGGGVGV the antigen binding call was “binds”.
In the case of ARGEGSGV, the antigen binding call is reported as “no binding”.
With FRGEGSGV the antigen binding call was “binds”.
VRGGGVGV was tested, and the antigen binding call was “no binding”.
In the case of STEGGSVY, the antigen binding call is reported as “no binding”.
SKTKSDWA was tested, and the antigen binding call was “no binding”.
With SGEGGAVA the antigen binding call was “no binding”.
DEAGGDGY was tested, and the antigen binding call was “no binding”.
For YRKESAVY, the antigen binding call was “binds”.
For YRRGSSLY, the antigen binding call was “binds”.
In the case of YRRGSALY, the antigen binding call is reported as “binds”.
In the case of YRRGDSLY, the antigen binding call is reported as “binds”.
In the case of FARKSDSS, the antigen binding call is reported as “no binding”.
In the case of DKKKDVVF, the antigen binding call is reported as “no binding”.
For FKTAGSAV chain 1 R67H, the antigen binding call was “no binding”.
With YRRGSAVY the antigen binding call was “binds”.
For YRRGSYVY, the antigen binding call was “no binding”.
With ATGGAALD the antigen binding call was “no binding”.
With YRKGSSAA the antigen binding call was “binds”.
In the case of YRKGGSAA, the antigen binding call is reported as “binds”.
VAEEDAGY was tested, and the antigen binding call was “no binding”.
For DARGAYLV, the antigen binding call was “no binding”.
YRAGDFGV was tested, and the antigen binding call was “no binding”.
YRGKAAGV was tested, and the antigen binding call was “binds”.
For YTGTSAGV, the antigen binding call was “no binding”.
With YRGKAFGV the antigen binding call was “binds”.
VKAASAVY was tested, and the antigen binding call was “no binding”.
In the case of FRARGAAY, the antigen binding call is reported as “binds”.
For VTGTGAAD, the antigen binding call was “no binding”.
For YKARGAVY, the antigen binding call was “binds”.
With VRARGAAD the antigen binding call was “binds”.
With VAEGDAAD the antigen binding call was “no binding”.
In the case of YKGRSAVY, the antigen binding call is reported as “no binding”.
For YRARGAAY, the antigen binding call was “binds”.
For DRRANFLY, the antigen binding call was “no binding”.
For DREEGDGS, the antigen binding call was “no binding”.
For YKARGAAY, the antigen binding call was “binds”.
For VRARGAAY, the antigen binding call was “binds”.
With VEGTSAAY the antigen binding call was “no binding”.
DKATGDAY was tested, and the antigen binding call was “no binding”.
FRRTDFVA chain 1 C22Y was tested, and the antigen binding call was “no binding”.
In the case of ARRRGAAA, the antigen binding call is reported as “binds”.
AEEEGSAA was tested, and the antigen binding call was “no binding”.
With ARGRSDVA the antigen binding call was “no binding”.
With ARRRGSAA the antigen binding call was “binds”.
With ARGRGSVA the antigen binding call was “binds”.
In the case of AETKGAAA, the antigen binding call is reported as “no binding”.
With ARGRGSAA the antigen binding call was “binds”.
In the case of ARKTGAGA, the antigen binding call is reported as “no binding”.
For VETTDSWV, the antigen binding call was “no binding”.
VAERSFGV was tested, and the antigen binding call was “no binding”.
With VEEAAAGV the antigen binding call was “no binding”.
FTRESFAA was tested, and the antigen binding call was “no binding”.
With ARAGGAAA the antigen binding call was “binds”.
With ARAGDAVA the antigen binding call was “no binding”.
In the case of ARAGSAWA, the antigen binding call is reported as “no binding”.
SKGKGAGD was tested, and the antigen binding call was “binds”.
For SKGRSDVF, the antigen binding call was “no binding”.
In the case of SKGRGAGS, the antigen binding call is reported as “binds”.
For YKGKGAGF, the antigen binding call was “binds”.
YKGKGFGF was tested, and the antigen binding call was “no binding”.
With SKGKGAGF the antigen binding call was “binds”.
YKGKGSGF was tested, and the antigen binding call was “binds”.
For DAGKGAGD, the antigen binding call was “no binding”.
DGEGGDWD was tested, and the antigen binding call was “no binding”.
With VGRTSFGF the antigen binding call was “no binding”.
In the case of YKAGGFWF, the antigen binding call is reported as “no binding”.
In the case of YKGKGSLF, the antigen binding call is reported as “binds”.
For YKAGGSLF, the antigen binding call was “binds”.
With VKGRADWF the antigen binding call was “no binding”.
For VTGEDDVV, the antigen binding call was “no binding”.
With VKGRADAV the antigen binding call was “no binding”.
AATTDSSS was tested, and the antigen binding call was “no binding”.
SAGRGDGS was tested, and the antigen binding call was “no binding”.
With SRGRGSLS the antigen binding call was “binds”.
In the case of SGTADSSS, the antigen binding call is reported as “no binding”.
For ARGRGSSS, the antigen binding call was “binds”.
For SRGRGVLV, the antigen binding call was “no binding”.
For SRGRGSSS, the antigen binding call was “binds”.
With SEGRGDGA the antigen binding call was “no binding”.
For AKTKSDGV, the antigen binding call was “no binding”.
For ATGGDSGD, the antigen binding call was “no binding”.
With YKGRGVGA the antigen binding call was “binds”.
With AKGRGDGA the antigen binding call was “no binding”.
For VEGRGDGA, the antigen binding call was “no binding”.
For VKGRGVGA, the antigen binding call was “binds”.
For YAGRGDGA, the antigen binding call was “no binding”.
With VRGGGDGY the antigen binding call was “binds”.
In the case of VTGGGDGS, the antigen binding call is reported as “no binding”.
In the case of ARERGDGY, the antigen binding call is reported as “no binding”.
In the case of VRGGSDGY, the antigen binding call is reported as “binds”.
For VAGTGDGY, the antigen binding call was “no binding”.
In the case of VEARGDGA, the antigen binding call is reported as “no binding”.
With VRGGDDGV the antigen binding call was “no binding”.
In the case of VRARGDGY, the antigen binding call is reported as “binds”.
For VTGGDDGY, the antigen binding call was “no binding”.
DAERTDGV was tested, and the antigen binding call was “no binding”.
